Screening data from PubChem BioAssay.
POLB inh – qHTS Assay for Inhibitors of DNA Polymerase Beta; AID 485314, 2010; P06746; Potency, µM (titrated, usually from 114 µM), for inactives: top-dose activity change, negative = inhibition, actives largely listed as inhibitors; Pol beta primer extension/strand displacement, fluorescence kinetic; 340,000 tested, 1.3% active; note: potency is the fitted concentration of half-maximal effect; % is set by controls: 0 for no effect and ±100 for the full control effect
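Kinetic readout of DNA synthesis with strand displacement by Pol beta. Compound and 10 nM enzyme sit 15 min at room temperature; 50 nM substrate starts the reaction, read immediately and at 10 min.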
Pol iota inh – qHTS for Inhibitors of Polymerase Iota; 390,000 tested, 1% active; AID 588590, 2011; Potency, µM (titrated, usually from 115 µM), inactives show at the top dose activity, negative = inhibition, usual class: inhibitors; Pol iota fluorescent replication assay, 10 min; note: potency is the fitted concentration of half-maximal effect
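Pol iota at 10 nM preincubated 15 min with compounds at room temperature; reaction started with fluorescent substrate, 50 nM final. Fluorescence read kinetically at 0 and 10 min; buffer-only wells as negative control.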
POLH inh – qHTS for Inhibitors of Polymerase Eta; DNA polymerase eta (Homo sapiens), Q9Y253; recombinant Pol eta, fluorescent DNA replication assay; Potency, µM (highest dose often 114 µM), inactives show at the top dose activity change, negative = inhibition, most hits filed as inhibitors; 390,000 tested, 1.2% active; note: potency is the fitted concentration of half-maximal effect; % is set by controls: 0 for no effect and ±100 for the full control effect
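Pol eta at 10 nM preincubated with compounds 15 min at room temperature; reaction started with fluorescent substrate (50 nM final) and read kinetically at 0 and 10 min.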
POLK inh – qHTS for Inhibitors of Polymerase Kappa. DNA polymerase kappa (Homo sapiens), Q9UBT6. Potency, µM (highest dose often 107 µM), without a hit: at the highest dose activity, negative = inhibition, actives largely listed as inhibitors. AID 588579, 2011. purified Pol kappa, fluorescent DNA synthesis assay, 10 min. 400,000 tested, 0.53% active; note: potency is the fitted concentration of half-maximal effect; % is set by controls: 0 for no effect and ±100 for the full control effect
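Readout: fluorescence, taken kinetically at 0 and 10 min. Conditions: 10 nM Pol kappa, 15 min RT compound preincubation, 50 nM substrate final. Controls: enzyme-free buffer wells.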
PI5P4K alpha inh – qHTS for Inhibitors of phosphatidylinositol 5-phosphate 4-kinase (PI5P4K). Phosphatidylinositol 5-phosphate 4-kinase type-2 alpha (Homo sapiens), P48426. PI5P4Kalpha enzyme, ADP-Glo luminescence, 60 min; hits give low values. max response, %. 330,000 tested, 1.2% active; active = max response of -50% or lower; inconclusive = between -30% and -50%; inactive = -30% or higher; note: value at the top dose of about 77 µM; % is set by controls: 0 for no effect and ±100 for the full control effect
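Quantitative HTS of the MLSMR library against PI5P4Kalpha with substrate. ATP added last at 5 microM final; room temperature, 60 minutes. Remaining ATP depleted, ADP converted and read as luminescence.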
PI4K2A inh – qHTS for small molecular inhibitors of PI4K2A; Phosphatidylinositol 4-kinase type 2-alpha (Homo sapiens), Q9BTU6; purified PI4K2A, ADP-Glo luminescence, 1 h; hits give low values; activity change, negative = inhibition, % at 76.9 µM; 420,000 tested, 0.13% active; AID 1346378, 2018; in the data active = activity change below about -50%; inconclusive = mostly about -30% to -49%;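 note: -100% = wells without enzyme as full effect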
Target sequence (Q9BTU6 whole entry, looked up): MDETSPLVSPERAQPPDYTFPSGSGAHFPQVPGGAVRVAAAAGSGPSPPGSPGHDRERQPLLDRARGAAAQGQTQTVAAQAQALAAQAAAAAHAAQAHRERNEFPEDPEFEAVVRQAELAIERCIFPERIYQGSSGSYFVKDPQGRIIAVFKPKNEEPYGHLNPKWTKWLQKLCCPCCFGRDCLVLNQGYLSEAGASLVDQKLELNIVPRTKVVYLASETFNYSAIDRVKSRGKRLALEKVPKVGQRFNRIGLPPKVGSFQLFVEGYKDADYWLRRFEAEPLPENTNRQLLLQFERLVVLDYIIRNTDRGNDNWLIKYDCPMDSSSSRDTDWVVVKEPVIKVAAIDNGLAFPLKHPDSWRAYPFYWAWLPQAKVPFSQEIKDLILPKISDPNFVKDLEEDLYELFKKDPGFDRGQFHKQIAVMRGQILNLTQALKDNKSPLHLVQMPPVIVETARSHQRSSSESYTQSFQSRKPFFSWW
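Compounds are screened against recombinant PI4K2A using PI as substrate and ATP, the latter dispensed at 300 microM. Reactions run one hour at ambient temperature before ADP-Glo detection; full inhibition defined by wells lacking enzyme.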
* = called active by the depositor; [ ] = dose if it differs, or a comment. An excerpt weighted towards active compounds, which were near 2.8% of everything screened. Unless noted, calls come from the whole dose curve; as a rule, active = well fitted inhibition curve with a large enough effect; inconclusive = small, poorly fitted or top-dose-only effect, or another doubt; inactive = no such curve, though single readings can be large or run the other way.

For CC(C)(C)OC(=O)NCCc1nnc(SCC(=O)Nc2cccc(Cl)c2)o1 the results were POLB inh -5.8%, Pol iota inh 43.5%, POLH inh -13.2%, POLK inh -12.0%, PI5P4K alpha inh -0.4 and PI4K2A inh 1.9.
`Cc1c(-c2nsc(NC(=O)c3cccs3)n2)nnn1-c1ccc(Cl)cc1` gave POLB inh 20µM*, Pol iota inh inconclusive, POLH inh inconclusive, POLK inh -44.0% and PI4K2A inh -14.0.
Screening CCc1cccc(NS(=O)(=O)c2cc(-c3cnc(C)o3)ccc2OC)c1 returned POLB inh inconclusive, Pol iota inh -8.6%, POLH inh inconclusive, POLK inh -6.2%[60.1 µM] and PI4K2A inh -0.9.
Screening O=C(/C=C/c1ccc(Br)o1)NC(c1ccccc1)c1ccccc1 returned POLB inh 3.2%, Pol iota inh inconclusive, POLH inh -22.3%, POLK inh -6.7%, PI5P4K alpha inh -1.1 and PI4K2A inh -5.4.
O=C(CCS(=O)(=O)c1ccc(Br)cc1)NC1CCCCCC1 was read as POLB inh inconclusive, Pol iota inh 15.4%, POLH inh 25.1µM*, POLK inh -3.9%, PI5P4K alpha inh 1.3 and PI4K2A inh -0.2.
Screening CC(C)[C@@H](CO)NC(=O)c1ccc2c3n(nc2c1)-c1ccccc1CO3 returned POLB inh 10.7%, Pol iota inh 2.7%, POLH inh 3.7%, POLK inh -2.6%, PI5P4K alpha inh -7.1 and PI4K2A inh -20.2.
CCc1cccc(C)c1NC(=O)Cn1nnc(-c2nc(-c3ccccc3F)no2)c1N was read as POLB inh inconclusive, Pol iota inh 27.7%, POLH inh inconclusive, POLK inh 1.2% and PI4K2A inh -9.4.
For O=C(CSc1ncnc2sccc12)N1CCCCC1 the results were Pol iota inh 21.4%, POLH inh -20.9%, POLK inh -7.0%, PI5P4K alpha inh -4.3 and PI4K2A inh -0.3.
Screening O=[N+]([O-])c1cc2no[n+]([O-])c2cc1N1CCCCC1 returned Pol iota inh inconclusive, POLH inh 15.8µM*, POLK inh inconclusive, PI5P4K alpha inh -79.6* and PI4K2A inh -11.4.
Screening Cc1cc(=O)n(C2CCS(=O)(=O)C2)[nH]1 (stereo not drawn) returned POLB inh -6.1%, Pol iota inh 4.47µM*, POLH inh -8.4%, POLK inh -13.7%, PI5P4K alpha inh 0.9 and PI4K2A inh inconclusive.
Screening Cc1ccc(/C=C2/SC(=O)NC2=S)o1 returned POLB inh 20µM*, Pol iota inh 7.08µM*, POLH inh 8.91µM*, POLK inh 17.8µM*, PI5P4K alpha inh -93.0* and PI4K2A inh -9.8.
For COc1ccc(C(=O)Nc2ccccc2C(=O)O)cc1NC(=O)C(c1ccccc1)c1ccccc1 the results were POLB inh inconclusive, Pol iota inh 7.0%, POLH inh 89.1µM*, POLK inh -19.2%, PI5P4K alpha inh inconclusive and PI4K2A inh 7.4.
For CC12CCC=CC1C(c1ccc3ccccc3c1C=Cc1ccccc1)N(Cc1ccccc1)C2=O (stereo not drawn) the results were Pol iota inh 31.1% and POLK inh -4.2%.
For O=C(OCc1cc(=O)n2nc(-c3cccs3)sc2n1)c1ccccc1Br the results were POLB inh 20µM*, Pol iota inh inconclusive, POLH inh 79.4µM*, POLK inh -25.4% and PI4K2A inh -15.7.
Screening OC[C@H]1O[C@@H](Oc2cc(O)cc(/C=C/c3ccc(O)cc3)c2)[C@H](O)[C@@H](O)[C@@H]1O returned POLB inh 20µM*.
CSc1ccc(/C=N/NC(=O)CN2CCN(Cc3ccc(C)cc3)CC2)cc1 was read as POLB inh -28.3%[57.1 µM], Pol iota inh 35.2%, POLH inh -1.1%, POLK inh -0.8%, PI5P4K alpha inh 5.5 and PI4K2A inh -0.4.
COc1cc(C(=O)OCC(=O)NCc2ccco2)cc(OC)c1OC was read as POLB inh inconclusive, Pol iota inh inconclusive, POLH inh inconclusive, POLK inh -15.3%, PI5P4K alpha inh -19.4 and PI4K2A inh 5.7.
Cc1cc2c(=O)n(C)c(SCC(=O)Nc3ccccc3)nc2s1 was read as POLB inh 52.6%, Pol iota inh 67.2%, POLH inh -7.0%, POLK inh -5.7%, PI5P4K alpha inh -10.7 and PI4K2A inh -3.2.
`COc1ccc(NC(=O)CSc2nnc3ccc(-c4cccnc4)nn23)cc1` gave Pol iota inh 18.9%, POLH inh -17.5%, POLK inh 2.9%, PI5P4K alpha inh 2.4 and PI4K2A inh -8.1.
CCOC(=O)Cc1ccc2sc(-c3ccccc3)nc2c1 was read as POLB inh 3.0%, Pol iota inh 3.0%, POLH inh -24.9%, POLK inh -13.2%, PI5P4K alpha inh -7.6 and PI4K2A inh -71.7*.
CCN(c1ccccc1)S(=O)(=O)c1cc(C(=O)NCc2ccco2)ccc1C was read as Pol iota inh inconclusive, POLH inh 79.4µM*, POLK inh -14.2%, PI5P4K alpha inh inconclusive and PI4K2A inh -7.1.
For O=C(COC(=O)Cc1ccc(F)cc1)NCc1ccco1 the results were POLB inh 22.4µM*, Pol iota inh inconclusive, POLH inh inconclusive, POLK inh inconclusive, PI5P4K alpha inh -2.1 and PI4K2A inh 0.2.
Screening C=CCn1c(CNC(=O)c2cccs2)nnc1SCC(=O)Nc1ccc(C(=O)O)cc1 returned POLB inh -1.4%, Pol iota inh 30.7%, POLH inh inconclusive, POLK inh -27.9%, PI5P4K alpha inh -62.9* and PI4K2A inh -0.4.
Screening FC(F)(F)C(F)(F)C(F)(F)c1nc2ccccc2[nH]1 returned Pol iota inh 3.3% and POLK inh 3.2%.
`CSc1nc(=O)[nH]nc1Sc1ccccc1` gave POLH inh 44.7µM*, PI5P4K alpha inh 2.4 and PI4K2A inh -11.0.
Screening C=CCOc1ccccc1/C=c1\sc2nc(-c3oc4ccccc4c3C)nn2c1=O returned Pol iota inh -15.6%[58.9 µM], POLH inh -10.5%, POLK inh -1.5% and PI4K2A inh 77.9.
`COc1ccc(/C=C/c2ccc3ccccc3n2)c(OC)c1` gave Pol iota inh 11.2% and POLK inh -1.1%.
Screening COc1ccc(/C=C/C(=O)OCC(=O)NCCC2=CCCCC2)cc1 returned POLB inh 7.3%, Pol iota inh -2.7%, POLH inh -17.5%, POLK inh 1.2%, PI5P4K alpha inh -5.1 and PI4K2A inh 4.1.
